These results are taken from PMC6792352, “Limited Chemical Structural Diversity Found to Modulate Thyroid Hormone Receptor in the Tox21 Chemical Library” (Environmental Health Perspectives, 2019).

The structures appear in SMILES notation. Counter-ions that a name gives are not always drawn.

This assay deals with thyroid hormone receptor (endogenous TRα and TRβ). Also on record: species or system GH3-TRE-Luc (rat pituitary); GH3-TRE-Luc luciferase reporter, antagonist mode against 1 nM T3, loss of signal, qHTS. The settings on record: read-out: Average AC50 (uM) GH3-TRE-Antag, antagonist mode, 1 nM T3, no GH3 cytotoxicity hit.
For the compound `CC1=NC(C)OC1C` (stereo not shown) [2,4,5-Trimethyl-3-oxazoline], the concentration at half-maximal activity (AC50) – broadly, the concentration giving half of the maximal activity seen – was more than 90 µM.

With `S=P(N1CC1)(N1CC1)N1CC1` [Thiotepa], the concentration at half-maximal activity (AC50) stood at 37.9 µM.

With `CC(C)=CCC/C(C)=C/C=C/C(C)=C/C=C/C(C)=C/C=C/C=C(C)/C=C/C=C(C)/C=C/C=C(\C)CCC=C(C)C` [Lycopene], the AC50 was 31.7 µM.

Consider `CC1(C)C(C=C(Cl)Cl)[C@@H]1C(=O)O[C@@H](C#N)c1ccc(F)c(Oc2ccccc2)c1` (stereo partly shown) [Cyfluthrin], for which the AC50 worked out at 39.9 µM.

Consider `C[C@H]1O[C@@H](O[C@H]2[C@@H](O)C[C@H](O[C@H]3[C@@H](O)C[C@H](O[C@H]4CC[C@@]5(C)[C@H](CC[C@@H]6[C@@H]5CC[C@]5(C)[C@@H](C7=CC(=O)OC7)CC[C@]65O)C4)O[C@@H]3C)O[C@@H]2C)C[C@H](O)[C@@H]1O` [Digitoxin], for which the concentration at half-maximal activity (AC50) worked out at 40 µM.

In the case of `COc1ccc(CN(CCN(C)C)c2ccccn2)cc1` [Pyrilamine maleate], the AC50 was 32.2 µM.

As for `C=CC(=O)OCCOc1ccccc1` [2-Phenoxyethyl acrylate], the AC50 came out at 47.8 µM.

With `CCOC(=O)c1c(N)sc2c1CCN(Cc1ccccc1)C2` [Tinoridine], the concentration at half-maximal activity (AC50) is 37.8 µM.

On to `CCCC(=O)OC[C@@H](OC(=O)CCC)[C@@H](OC(=O)CCC)[C@H](Cn1c2nc(=O)[nH]c(=O)c-2nc2cc(C)c(C)cc21)OC(=O)CCC` [Riboflavin tetrabutyrate], for which the AC50 worked out at 42 µM.

Consider `Cc1cc(C(F)(C(F)(F)F)C(F)(F)F)ccc1NC(=O)c1cccc(I)c1C(=O)NC(C)(C)CS(C)(=O)=O` [Flubendiamide], for which the concentration at half-maximal activity (AC50) was found to be 33.5 µM.

In the case of `O=C(CS)OCCOC(=O)CS` [Ethane-1,2-diyl bis(sulfanylacetate)], the half-maximal activity concentration (AC50) amounted to 51.5 µM.

As for `O=C(C[C@H]1NCCC[C@@H]1O)Cn1cnc2cc(Br)c(Cl)cc2c1=O` (racemic) [Halofuginone hydrochloride], the half-maximal activity concentration (AC50) amounted to 46.9 µM.

On to `COc1ccc(N=[N+]([O-])c2ccc(OC)cc2)cc1` [4-Azoxyanisole], for which the concentration at half-maximal activity (AC50) stood at 30.2 µM.

Take `CCC1(C2=NCCN2)Cc2ccccc2O1` (stereo not shown) [Efaroxan]: the concentration at half-maximal activity (AC50) worked out at 45.2 µM.

As to `C=CCOC(Cn1ccnc1)c1ccc(Cl)cc1Cl` (stereo not shown) [Imazalil sulfate], the concentration at half-maximal activity (AC50) was found to be 28.4 µM.

Consider `COc1ccc2nc(NC(=O)Nc3ccccc3)sc2c1` [Frentizole], for which the AC50 worked out at 11.4 µM.

`CCCC(=O)c1cc(O)c(O)cc1O` [2',4',5'-Trihydroxybutyrophenone]: the AC50 came to 52.7 µM.

Consider `Cc1ccc(/C=N/n2c(-c3ccccc3)csc2=S)cc1` [Fezatione], for which the half-maximal activity concentration (AC50) came to 20.5 µM.

For the compound `CCCC1O[C@@H]2C[C@H]3[C@@H]4CCC5=CC(=O)C=C[C@]5(C)[C@H]4[C@@H](O)C[C@]3(C)[C@]2(C(=O)CO)O1` (stereo partly shown) [Budesonide], the AC50 was more than 50 µM.

On to `CCCCC(C#N)(Cn1cncn1)c1ccc(Cl)cc1` (stereo not shown) [Myclobutanil], for which the AC50 turned out to be 79 µM.

Turning to `O=S(=O)(NS(=O)(=O)C(F)(F)F)C(F)(F)F` [1-Hexyl-3-methylimidazolium bis(trifluoromethylsulfonyl)imide], the AC50 came to 66.1 µM.

In the case of `O=C(c1ccccc1)C1CCCCC1` [Cyclohexylphenylketone], the half-maximal activity concentration (AC50) is 69.7 µM.

For the compound `Brc1ccc(Oc2ccccc2)cc1` [p-Bromodiphenyl ether], the AC50 stood at 44.7 µM.

`CCCCCCCCCCCCN` [1-Dodecanamine]: the AC50 is 74.1 µM.

As for `Cc1ccc(S(=O)(=O)NC2CCCCC2)cc1` [N-Cyclohexyl-4-methylbenzenesulfonamide], the concentration at half-maximal activity (AC50) is more than 90 µM.

As to `CC(C)CCOC(=O)/C=C/c1ccccc1` [3-Methylbutyl cinnamate], the concentration at half-maximal activity (AC50) turned out to be 81.8 µM.

In the case of `CCC(=O)O[C@]1(C(=O)CCl)[C@@H](C)C[C@H]2[C@@H]3C[C@H](F)C4=CC(=O)C=C[C@]4(C)[C@@]3(F)[C@@H](O)C[C@@]21C` [Halobetasol propionate], the AC50 stood at 42.4 µM.

As to `CSc1ccc(/C=C2/C(C)=C(CC(=O)O)c3cc(F)ccc32)cc1` [Sulindac sulfide], the half-maximal activity concentration (AC50) was 24 µM.

On to `CCCCC/C=C\C/C=C\C/C=C\CCCCC(=O)O` [Gamolenic acid], for which the AC50 came out at 22.9 µM.

`O=c1oc2ccccc2c(O)c1C1CCCc2ccccc21` (stereo not shown) [Coumatetralyl]: the concentration at half-maximal activity (AC50) is more than 90 µM.

Take `CN(C)c1ccc(SC#N)cc1` [4-(Dimethylamino)phenylthiocyanate]: the AC50 turned out to be 59.1 µM.

With `C(COCC1CO1)OCC1CO1` (stereo not shown) [Ethylene glycol diglycidyl ether], the AC50 was 38 µM.

On to `COC(=O)c1c(Cl)c(Cl)c(C(=O)OC)c(Cl)c1Cl` [Chlorthal-dimethyl], for which the half-maximal activity concentration (AC50) was determined as 72.5 µM.

As for `COc1cccc(N(C)C(=S)Oc2ccc3c(c2)CCCC3)n1` [Liranaftate], the AC50 was 39.9 µM.
